Where “and” joins values, the source holds several entries; their conditions need not be identical. Identical values can stand only once. The whole screen tested about 5,500 compounds, of which about 2,000 (36%) were called active. About 18% were inconclusive and are not listed. No stated cut-off is given here; in the data, active means normalized growth mostly below about 0.91 (no sharp cut-off); inconclusive means no clear call, values can overlap the other calls; inactive means mostly above about 0.92. Some of the results follow.
Assay: chemical genetic growth profiling, strain panel (AID 1159580);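 further: tested at 20 µM; growth read once vehicle control cultures reached saturation at 30 °C; 1 = growth at the plate median or of vehicle wells; lower values mean less growth of the strain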
Settings: S. cerevisiae deletion strains, growth OD

Measured: normalized growth

CN[C@H](CC(=O)O)C(=O)O
inactive: locus YAL013W, strain DEP1, active compounds read low 0.983 | locus YAL021C, strain ccr4, active compounds read low 0.988 | locus YAL026C, strain drs2, active compounds read low 1.02 | locus YAL030W, strain snc1, active compounds read low 1.01 | locus YBL061C, strain skt5, active compounds read low 1.02 | locus YBR009C, strain hhf1, active compounds read low 1.01 | locus YBR021W, strain FUR4, active compounds read low 1.02 | locus YBR023C, strain chs3, active compounds read low 1.03 | locus YBR171W, strain sec66, active compounds read low 1.01 | locus YBR229C, strain ROT2, active compounds read low 0.998 | locus YBR231C, strain swc5, active compounds read low 1.02 | locus YBR279W, strain paf1, active compounds read low 1.01 | locus YCL011C, strain gbp2, active compounds read low 1.03 | locus YCL016C, strain dcc1, active compounds read low 1.02 | locus YCL029C, strain bik1, active compounds read low 0.985 | locus YCL061C, strain MRC1, active compounds read low 1 | locus YCL069W, strain vba3, active compounds read low 1.01 | locus YCR088W, strain abp1, active compounds read low 1.02 | locus YDL005C, strain med2, active compounds read low 1.03 | locus YDL035C, strain GPR1, active compounds read low 0.989 | locus YDL040C, strain nat1, active compounds read low 1.02 | locus YDL074C, strain BRE1, active compounds read low 1.04 | locus YDL101C, strain DUN1, active compounds read low 0.995 | locus YDL134C, strain PPH21, active compounds read low 0.987 | locus YDL185W, strain tfp1, active compounds read low 0.968 | locus YDL192W, strain arf1, active compounds read low 0.967 | locus YDR001C, strain nth1, active compounds read low 1.03 | locus YDR069C, strain doa4, active compounds read low 1.02 | locus YDR101C, strain arx1, active compounds read low 1.03 | locus YDR137W, strain rgp1, active compounds read low 0.967 | locus YDR159W, strain sac3, active compounds read low 1.03 | locus YDR162C, strain NBP2, active compounds read low 0.964 | locus YDR195W, strain ref2 1.05 | locus YDR297W, strain sur2, active compounds read low 1.02 | locus YDR318W, strain mcm21, active compounds read low 0.98 | locus YDR334W, strain swr1, active compounds read low 1.01 | locus YDR335W, strain msn5, active compounds read low 1.01 | locus YDR388W, active compounds read low 0.972 | locus YDR392W, strain spt3, active compounds read low 0.969 | locus YDR502C, strain sam2, active compounds read low 0.989 | locus YEL003W, strain gim4, active compounds read low 1.01 | locus YEL037C, strain rad23, active compounds read low 1.02 | locus YEL061C, strain CIN8 (second series), active compounds read low 1.03 | locus YEL061C, strain CIN8, active compounds read low 0.994 | locus YER015W, strain faa2, active compounds read low 1.02 | locus YER016W, strain bim1, active compounds read low 1.02 | locus YER110C, active compounds read low 0.945 | locus YER111C, strain swi4, active compounds read low 1.02 | locus YER155C, strain BEM2 (second series), active compounds read low 1.06 | locus YER155C, strain BEM2, active compounds read low 1 | locus YER167W, strain BCK2, active compounds read low 0.998 | locus YFR010W, strain ubp6, active compounds read low 1.03 | locus YGL078C, strain dbp3, active compounds read low 0.975 | locus YGL086W, strain mad1, active compounds read low 1.02 | locus YGL167C, strain pmr1, active compounds read low 1.01 | locus YGL173C, strain kem1, active compounds read low 1.01 | locus YGL227W, strain vid30, active compounds read low 1.03 | locus YGL240W, strain doc1, active compounds read low 1.04 | locus YGL248W, strain PDE1, active compounds read low 0.996 | locus YGL253W, strain hxk2, active compounds read low 1.02 | locus YGR135W, strain pre9, active compounds read low 0.923 | locus YGR252W, strain gcn5, active compounds read low 0.979 | locus YHR013C, strain ard1, active compounds read low 1.04 | locus YHR027C, strain rpn1, active compounds read low 1.02 | locus YHR030C, strain SLT2, active compounds read low 0.991 and 1.03 | locus YHR079C, strain IRE1 (second series), active compounds read low 0.992 | locus YHR079C, strain IRE1, active compounds read low 1.04 | locus YHR094C, strain hxt1, active compounds read low 0.981 | locus YHR129C, strain ARP1, active compounds read low 0.995 | locus YHR142W, strain chs7, active compounds read low 1.03 | locus YHR200W, strain rpn10, active compounds read low 0.98 | locus YIL066C, strain RNR3, active compounds read low 1 | locus YIL073C, strain SPO22, active compounds read low 0.913 | locus YIL125W, strain kgd1, active compounds read low 1 | locus YIR030C, strain dcg1, active compounds read low 0.983 | locus YJL092W, strain hpr5, active compounds read low 1.01 | locus YJL095W, strain BCK1 (second series), active compounds read low 1.02 | locus YJL095W, strain BCK1, active compounds read low 1.01 and 1.06 | locus YJL115W, strain asf1, active compounds read low 1.03 | locus YJL129C, strain trk1, active compounds read low 1.09 | locus YJL134W, strain LCB3, active compounds read low 0.993 | locus YJL154C, strain vps35, active compounds read low 1.02 | locus YJL164C, strain tpk1, active compounds read low 0.998 | locus YJL166W, strain qcr8, active compounds read low 1.03 | locus YJL168C, strain set2, active compounds read low 0.98 | locus YJL187C, strain SWE1 (second series), active compounds read low 1 | locus YJL187C, strain SWE1, active compounds read low 1.01 | locus YJR043C, strain POL32, active compounds read low 1
